Assay results: PubChem BioAssay (NCI)
The panel holds about 79,000 compounds, 15% with a hit somewhere; the sample as a whole holds those more often. Values without a mark were called inactive. Calls of active or inactive are those of the source. Rule as the data show it: active = growth inhibition above about 70%; inactive = the rest. Where a SMILES comes first, the peptide text is derived from it. The star is where a group is joined. Boc = CC(C)(C)OC(=O)*

Columns and labels:
[1] = NCI Yeast Anticancer Drug Screen. Data for the rad50 strain (AID 155);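 also: 0% = growth of vehicle-only cultures of the same strain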; conditions: S. cerevisiae rad50 strain growth inhibition; at 50.0 µM; stronger effect = higher value
In short: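 A DNA repair-deficient yeast mutant serves as the test organism; compound-induced growth inhibition is calculated against vehicle-treated cells.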

[2] = NCI Yeast Anticancer Drug Screen. Data for the mec2-1 strain (AID 157); conditions: S. cerevisiae mec2-1 strain, at 50.0 µM, stronger effect = higher value
In short: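 Each compound was tested on mec2-1 yeast, a strain altered in DNA damage repair or cell cycle control. Growth inhibition is reported relative to vehicle.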

[3] = NCI Yeast Anticancer Drug Screen. Data for the sgs1 mgt1 strain (AID 161);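 also: 0% = growth of cultures given vehicle only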; conditions: S. cerevisiae sgs1 mgt1 strain, at 50.0 µM, stronger effect = higher value
In short: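 Mutant yeast exposed to compound; growth scored against vehicle-only wells.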

[4] = NCI Yeast Anticancer Drug Screen. Data for the cln2 rad14 strain (AID 165);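 also: 0% = growth equal to vehicle treated cultures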; conditions: S. cerevisiae cln2 rad14 strain, at 50.0 µM, stronger effect = higher value
In short: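 Test compounds were added to cln2 rad14 yeast cultures; inhibition of growth was then determined by comparison with vehicle treatment.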

[5] = NCI Yeast Anticancer Drug Screen. Data for the bub3 strain (AID 167); conditions: S. cerevisiae bub3 mutant strain, at 50.0 µM, stronger effect = higher value
In short: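 Inhibition values come from growth of compound-treated mutant yeast normalised to vehicle-treated controls.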

[6] = NCI Yeast Anticancer Drug Screen. Data for the mlh1 rad18 strain (AID 175); conditions: S. cerevisiae mlh1 rad18 strain growth inhibition; at 50.0 µM; stronger effect = higher value
In short: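 Inhibition values reflect reduced growth of mutant yeast versus vehicle-treated controls following compound exposure; the mutations affect DNA damage repair.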

C(=C/c1ccc(-c2ccccc2)cc1)/C=C/c1ccc(-c2ccccc2)cc1
growth inhibition [1]: 3.3%
growth inhibition [2]: 4%
growth inhibition [3]: -0.2%
growth inhibition [4]: -29.2%
growth inhibition [5]: 6.95%
growth inhibition [6]: 17.9%

CCOC(=O)c1nc2ccc(C(F)(F)F)cc2nc1NCc1ccc(OC)c(OC)c1
growth inhibition [1]: 5.7%
growth inhibition [2]: 6.65%
growth inhibition [3]: -28%
growth inhibition [4]: -13.1%
growth inhibition [5]: -23.5%
growth inhibition [6]: -24.8%

Nc1nc(Cl)c(Cl)nc1C(=O)O
growth inhibition [1]: -4.65%
growth inhibition [2]: 10.4%
growth inhibition [3]: 2.3%
growth inhibition [4]: -32.6%
growth inhibition [5]: -4.25%
growth inhibition [6]: -1.15%

CC1=C(c2cc(C(=O)Nc3nccs3)nc(NC#N)n2)Sc2ccccc2N1
growth inhibition [1]: -9.2%
growth inhibition [2]: 5.4%
growth inhibition [3]: -8.65%
growth inhibition [4]: 15.2%
growth inhibition [5]: 4.5%
growth inhibition [6]: 10.3%

COc1ccc(N2C(=O)CC(c3c[nH]c4ccccc34)C2=O)cc1 (stereo unspecified)
growth inhibition [1]: -29.2%
growth inhibition [2]: -37.1%
growth inhibition [3]: 1.05%
growth inhibition [4]: 6.9%
growth inhibition [5]: 13.8%
growth inhibition [6]: -22.2%

COc1cc(CC2C(=O)NC(=O)NC2=O)ccc1OCc1ccccc1
growth inhibition [1]: 17.8%
growth inhibition [2]: -7.75%
growth inhibition [3]: -5.1%
growth inhibition [4]: -19.4%
growth inhibition [5]: -21.4%
growth inhibition [6]: -47%

CCCCCCOc1ccc(OCCCC[N+]2(CC)CCCCC2)cc1
growth inhibition [1]: 75.5% (active)
growth inhibition [2]: 87.8% (active)
growth inhibition [3]: 73.7% (active)
growth inhibition [4]: 46.5%
growth inhibition [5]: 90.8% (active)
growth inhibition [6]: 90.8% (active)

O=C(C[n+]1ccnc2ccccc21)c1ccc(Br)cc1
growth inhibition [1]: 15.7%
growth inhibition [2]: -3.05%
growth inhibition [3]: 2%
growth inhibition [4]: 6.45%
growth inhibition [5]: -6.6%
growth inhibition [6]: 13%

COC(=O)c1cc(C(=O)OC)c(C/C(=N/Nc2ccc([N+](=O)[O-])cc2[N+](=O)[O-])C(=O)Nc2cccc(C(F)(F)F)c2)nc1C/C(=N/Nc1ccc([N+](=O)[O-])cc1[N+](=O)[O-])C(=O)Nc1cccc(C(F)(F)F)c1
growth inhibition [1]: 57%
growth inhibition [2]: -5.95%
growth inhibition [3]: 1.15%
growth inhibition [4]: 25.4%
growth inhibition [5]: 37.9%
growth inhibition [6]: 59.8%

O=S(=O)(c1ccc(O)c(Cl)c1)c1ccc(O)c(Cl)c1
growth inhibition [1]: 32.8%
growth inhibition [2]: 37.5%
growth inhibition [3]: 16.1%
growth inhibition [4]: 36.7%
growth inhibition [5]: 47.2%
growth inhibition [6]: 31.1%

CSCCC(NC(=O)C(CC(C)C)NC(=O)CNC(=O)OC(C)(C)C)C(=O)N(C)C (stereo not drawn) (Boc-Gly-Leu-Met-NMe2; configuration not given here)
growth inhibition [1]: 6.6%
growth inhibition [2]: -5.15%
growth inhibition [3]: -3.9%
growth inhibition [4]: -2.8%
growth inhibition [5]: -0.1%
growth inhibition [6]: -3%

Cc1cc(C)c2c(SCc3ccc(Cl)cc3Cl)nc(N)nc2n1
growth inhibition [1]: 31.8%
growth inhibition [2]: 12.3%
growth inhibition [3]: 45.9%
growth inhibition [4]: -27.9%
growth inhibition [5]: 7.1%
growth inhibition [6]: 44.8%

C=C(Nc1ccc(OC)cc1OC)C(=O)Cc1cccc[n+]1[O-]
growth inhibition [1]: 6.25%
growth inhibition [2]: -2.45%
growth inhibition [3]: -10.5%
growth inhibition [4]: -2.4%
growth inhibition [5]: -3.4%
growth inhibition [6]: -8.8%

CN1CCc2nc(N)nc(-c3nc(N)nc4c3CN(C)CC4)c2C1
growth inhibition [1]: -3.15%
growth inhibition [2]: -12.2%
growth inhibition [3]: -11.4%
growth inhibition [4]: -17.1%
growth inhibition [5]: -37.1%
growth inhibition [6]: -1.8%

Nc1ccccc1OCC(=O)Nc1c(N)ncnc1N
growth inhibition [1]: 0.4%
growth inhibition [2]: -6.35%
growth inhibition [3]: 6.85%
growth inhibition [4]: 2.95%
growth inhibition [5]: 5.9%
growth inhibition [6]: -3.8%

CCOC(=O)/C(=C/c1cccc2ccccc12)P(=O)(OCC)OCC
growth inhibition [1]: 36.6%
growth inhibition [2]: 50.9%
growth inhibition [3]: 51.7%
growth inhibition [4]: 29.4%
growth inhibition [5]: 37.1%
growth inhibition [6]: 52.4%

O=C(O)CC(=O)c1ccccc1
growth inhibition [1]: -27.8%
growth inhibition [2]: 4.85%
growth inhibition [3]: -10.4%
growth inhibition [4]: 14.2%
growth inhibition [5]: 4.35%
growth inhibition [6]: -15.8%

O=C(Nc1ccccc1)Oc1cccc(-c2ccc(-c3ccccc3)cc2)c1
growth inhibition [1]: 29.4%
growth inhibition [2]: 6.5%
growth inhibition [3]: 33.7%
growth inhibition [4]: 18.9%
growth inhibition [5]: 49.5%
growth inhibition [6]: 18.2%

CC12CC3OC3CC1CCC1C2CCC2(C)C1CCC21OCCO1 (stereo unspecified)
growth inhibition [1]: 16%
growth inhibition [2]: -32.7%
growth inhibition [3]: 3.6%
growth inhibition [4]: 3.15%
growth inhibition [5]: 23.1%
growth inhibition [6]: 22.6%

CC(=O)C(c1ccccc1)S(=O)(=O)c1ccc(C)cc1 (stereo unspecified)
growth inhibition [1]: 13.8%
growth inhibition [2]: -18.4%
growth inhibition [3]: -11.7%
growth inhibition [4]: -42.4%
growth inhibition [5]: 24.9%
growth inhibition [6]: -1.5%

O=[N+]([O-])c1cccc(-c2csc(N=Nc3c(O)[nH]c4ccccc34)n2)c1
growth inhibition [1]: -29.6%
growth inhibition [2]: -8.9%
growth inhibition [3]: -0.3%
growth inhibition [4]: -12.9%
growth inhibition [5]: 14.2%
growth inhibition [6]: 13.3%

Cc1ccc2c(c1)-c1cc(C)ccc1C2
growth inhibition [1]: 29.1%
growth inhibition [2]: 19.9%
growth inhibition [3]: 16.4%
growth inhibition [4]: 15%
growth inhibition [5]: 29.4%
growth inhibition [6]: -1.35%

COCCOCOCCCC#C[Si](C)(C)C
growth inhibition [1]: 8.3%
growth inhibition [2]: 25.9%
growth inhibition [3]: 13.9%
growth inhibition [4]: -1.2%
growth inhibition [5]: -4%
growth inhibition [6]: -19.4%

CC1=C(C#[N+][O-])C(C)(C)CCC1
growth inhibition [1]: 1.05%
growth inhibition [2]: 5.1%
growth inhibition [3]: -2.9%
growth inhibition [4]: 10.1%
growth inhibition [5]: -23.9%
growth inhibition [6]: -16.2%

COc1cc2c(cc1OC)C(Cc1cc(Br)c(OC)c(OC)c1)=[N+](C)CC2
growth inhibition [1]: 1.65%
growth inhibition [2]: 4.4%
growth inhibition [3]: -12.4%
growth inhibition [4]: 9.65%
growth inhibition [5]: 1.05%
growth inhibition [6]: 11.2%

NC(=S)N/N=C\c1ncccc1OCc1cccc(N)c1
growth inhibition [1]: 32.3%
growth inhibition [2]: 46.9%
growth inhibition [3]: 42%
growth inhibition [4]: 5.6%
growth inhibition [5]: 37.4%
growth inhibition [6]: 29.2%

CC(C)CNCCCC(C)Nc1ccnc2cc(Cl)ccc12 (stereo unspecified)
growth inhibition [1]: 11.3%
growth inhibition [2]: -1.45%
growth inhibition [3]: -2.25%
growth inhibition [4]: -2.95%
growth inhibition [5]: -15%
growth inhibition [6]: -9.65%

CCOc1ccc(/C=N/O)cc1OCC
growth inhibition [1]: -0.3%
growth inhibition [2]: -10.1%
growth inhibition [3]: -10.2%
growth inhibition [4]: -25.6%
growth inhibition [5]: -2.1%
growth inhibition [6]: -2.6%

CCOP(C)(=O)C(Cc1c[nH]c2ccccc12)C(=O)O (stereo unspecified)
growth inhibition [1]: -20.7%
growth inhibition [2]: -19.7%
growth inhibition [3]: 9.9%
growth inhibition [4]: 13%
growth inhibition [5]: -12.8%
growth inhibition [6]: -2.5%

O=C(O)CCc1ccc2c(c1)CC1(Cc3ccccc3C1)C2
growth inhibition [1]: 26.1%
growth inhibition [2]: 41.8%
growth inhibition [3]: 61.2%
growth inhibition [4]: 52.6%
growth inhibition [5]: 48.1%
growth inhibition [6]: 64%

O=c1oc2ccccc2cc1-n1nnc2cc([N+](=O)[O-])ccc21
growth inhibition [1]: 39%
growth inhibition [2]: 24.1%
growth inhibition [3]: 25.8%
growth inhibition [4]: -25.6%
growth inhibition [5]: 12.8%
growth inhibition [6]: 26.8%

CN(C)C(=O)C1CCNCC1
growth inhibition [1]: 2.5%
growth inhibition [2]: -2.1%
growth inhibition [3]: -4.15%
growth inhibition [4]: -9.5%
growth inhibition [5]: -11.3%
growth inhibition [6]: 3.45%

CC1(C)CN(CCO)C(C)(C)CN1CCO
growth inhibition [1]: 13.4%
growth inhibition [2]: 7.35%
growth inhibition [3]: 7.2%
growth inhibition [4]: 12.4%
growth inhibition [5]: -27.7%
growth inhibition [6]: -10.1%

O=C(/C=C/c1ccccc1)Nc1ccc([N+](=O)[O-])cc1Cl
growth inhibition [1]: 4.75%
growth inhibition [2]: 10.7%
growth inhibition [3]: 12%
growth inhibition [4]: -1.95%
growth inhibition [5]: 26.2%
growth inhibition [6]: 18.5%

Cc1ccc(-c2cc(=S)n(-c3ccccc3)c3nc(=S)n(-c4ccccc4)c(N)c23)cc1
growth inhibition [1]: 14.4%
growth inhibition [2]: 24.4%
growth inhibition [3]: 18.1%
growth inhibition [4]: -12.9%
growth inhibition [5]: 23.8%
growth inhibition [6]: 25.9%

CC(=O)Nc1ccc(C2C(C(=O)Nc3ccccc3)=C(C)NC(C)=C2C(=O)Nc2ccccc2)cc1
growth inhibition [1]: 17.1%
growth inhibition [2]: -2.6%
growth inhibition [3]: 12.7%
growth inhibition [4]: 11.2%
growth inhibition [5]: 32.5%
growth inhibition [6]: -2.2%

CCOC1CS(=O)(=O)CC(OCC)O1 (stereo unspecified)
growth inhibition [1]: 3.35%
growth inhibition [2]: 6.05%
growth inhibition [3]: 4.9%
growth inhibition [4]: -30.6%
growth inhibition [5]: -8.35%
growth inhibition [6]: 13.8%

C=CCNC(=S)NNC(=O)c1ccncc1
growth inhibition [1]: -19.8%
growth inhibition [2]: -10.3%
growth inhibition [3]: -21.6%
growth inhibition [4]: -82.8%
growth inhibition [5]: 2.4%
growth inhibition [6]: -23.8%

C(=C\c1cccc2ccccc12)/c1ccc(-c2ccccc2)cc1
growth inhibition [1]: -5.9%
growth inhibition [2]: -45%
growth inhibition [3]: -0.75%
growth inhibition [4]: 12.1%
growth inhibition [5]: -3.45%
growth inhibition [6]: 5.75%

CCN1N=Nc2ccccc2NC1=O
growth inhibition [1]: 18.1%
growth inhibition [2]: 9.85%
growth inhibition [3]: 8.45%
growth inhibition [4]: 4.5%
growth inhibition [5]: -13.1%
growth inhibition [6]: -25.3%

Clc1ccc(Cl)c(Nc2ccnc(SCc3ccccc3)n2)c1
growth inhibition [1]: 42.1%
growth inhibition [2]: 25.9%
growth inhibition [3]: -27.5%
growth inhibition [4]: 14.4%
growth inhibition [5]: -7%
growth inhibition [6]: 24.9%
